Pf growth 48h: Primary qHTS for delayed death inhibitors of the malarial parasite plastid, 48 hour incubation; P. falciparum luciferase growth in erythrocytes, 48 h; Potency, µM (doses to about 28.7 µM), most hits filed as inhibitors; 310,000 compounds, 5.9% hits; AID 504832, 2011
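A one-generation exposure of luciferase-tagged malaria parasites in RPMI 1640/Albumax erythrocyte culture, 37 C and 5% CO2. Inhibition is inferred from decreased luminescence after adding detection reagent.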
NS1 inh: qHTS Assay for Inhibitors of Influenza NS1 Protein Function | Potency, µM (top dose mostly 46.1 µM) | AID 2326, 2010 | 270,000 compounds, 0.4% hits; calls by dose curve; note: actives are rising curves; nearly all actives have a fitted effect of over 50% in size
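Read-out: OD600 growth recovery of NS1-expressing budding yeast. Cells grown overnight at 30C in -URA glucose medium, washed, resuspended and diluted 1:100 in 2% galactose assay medium, pH 6.0. Same strain lacking NS1 served as positive control.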
Pf growth 96h: Primary qHTS for delayed death inhibitors of the malarial parasite plastid, 96 hour incubation; AID 504834, 2011; 320,000 compounds, 6.9% hits; P. falciparum luciferase reporter growth, 96 h; Potency, µM (highest dose often 28.7 µM), hits mostly inhibitors
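Luminescence readout: decreased luciferase signal marks inhibited growth of reporter-expressing P. falciparum in infected red cells (2% hematocrit, 0.05% parasitemia final), exposed to compound two generations (96 h, 37 C, 5% CO2).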
FBPA Giardia inh: qHTS Assay for Inhibitors of Fructose-1,6-bisphosphate Aldolase from Giardia Lamblia | Potency, µM (top dose mostly 59.6 µM), usual class: inhibitors | 290,000 compounds, 0.71% hits | purified Giardia FBPA | A8B2U2; note: nearly all actives have a fitted effect of over 55% in size
Target sequence (A8B2U2 whole entry, looked up): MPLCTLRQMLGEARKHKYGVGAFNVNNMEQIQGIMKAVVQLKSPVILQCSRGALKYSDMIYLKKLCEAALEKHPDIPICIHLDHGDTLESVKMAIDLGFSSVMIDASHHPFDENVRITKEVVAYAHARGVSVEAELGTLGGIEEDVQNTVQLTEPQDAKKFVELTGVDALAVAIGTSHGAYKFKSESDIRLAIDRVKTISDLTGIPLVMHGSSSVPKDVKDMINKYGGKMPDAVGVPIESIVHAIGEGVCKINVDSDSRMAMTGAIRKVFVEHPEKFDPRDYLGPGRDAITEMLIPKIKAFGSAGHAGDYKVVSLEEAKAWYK
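40 nM FBPA preincubated 10 min at RT with compound (up to 57.5 uM final), then substrate plus GAPDH/TPI/NAD/arsenate coupling and diaphorase/resazurin added. Fluorescence read after 20 min at RT, 525/598 nm.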
CHX counter: Cycloheximide Counterscreen for Small Molecule Inhibitors of Shiga Toxin | 300,000 compounds, 12% hits | max response, % | cell reporter, cycloheximide protein synthesis inhibition counterscreen; in the data active = max response mostly above about 13%, no sharp cut-off; inactive = mostly below about 14%; note: read at 38.3 µM for the half of the compounds with a filed dose
Shiga inhibitor: A qHTS for Small Molecule Inhibitors of Shiga Toxin; 290,000 compounds, 9.2% hits; inhibition, % at 38.7 µM; Vero cells, Shiga toxin protein synthesis inhibition reporter; in the data active = inhibition mostly above about 28%, no sharp cut-off; inactive = mostly below about 43%
Of the large screens only hits and unclear results are named; the others gave an inactive call. In the library only some 21% were active in any assay of this set; here they are far more common. Unless noted, calls come from the whole dose curve; as a rule, active = well fitted curve in the direction sought with a large enough effect; inconclusive = small, poorly fitted or top-dose-only effect, or another doubt; inactive = no such curve, though single readings can be large; an effect the other way counts as inactive or inconclusive.

Cc1ccnc(NCc2c(O)ccc3ccccc23)c1	Pf growth 96h 0.093µM
Cc1ccc(C(O)Cn2nc(C)cc2C)cc1 (centres undefined)	none (no result: NS1 inh, FBPA Giardia inh, CHX counter, Shiga inhibitor)
CC(C)(CC(=O)O)CC(=O)NCc1c(Cl)cccc1Oc1ccccc1	none
COc1cc(NS(=O)(=O)c2csc(C(N)=O)c2)cc(OC)c1	none
O/N=C1/CCSc2ccccc21	none
COc1ccc(N2CCN(c3nc4c(c(=O)[nH]c(=O)n4C)n3Cc3cccc(C)c3)CC2)cc1	Pf growth 48h 10µM
Cc1ccc2c(Br)cc(Br)c(O)c2n1	Pf growth 48h 12µM, Pf growth 96h 6.7µM (no result: NS1 inh, FBPA Giardia inh, CHX counter, Shiga inhibitor)
CC(=O)Nc1ccc(C2=NN(Cc3nnc(-c4ccccc4)o3)C(=O)SC2)cc1	Pf growth 48h inconclusive, NS1 inh inconclusive, Pf growth 96h inconclusive, Shiga inhibitor 16
COc1ccc(-n2nc(C(=O)NCC(=O)N3CCC(C)CC3)c3ccccc3c2=O)cc1	Pf growth 48h inconclusive, CHX counter 33, Shiga inhibitor 48
O=C(c1ccc2c(c1)OCO2)N1CCC2(CC1)Oc1ccc(F)cc1C(=O)C21CC(c2ccccc2)=NO1 (centres undefined)	Pf growth 48h 13µM, Pf growth 96h inconclusive
CC(C)(C)c1ccc(C(=O)NC(=S)NNC(=O)COc2ccccc2)cc1	CHX counter 17 (no result: FBPA Giardia inh)
CCn1c(C)nc2cc(C(=O)OC(C(F)(F)C(F)F)C(F)(F)C(F)F)ccc21	CHX counter 45, Shiga inhibitor 70
O=C(/C=C/c1ccccc1Cl)N1CCOCC1	Pf growth 96h inconclusive, CHX counter 19
O=C(O)CCn1c(C2CCCCC2)nc2ccccc21	none (no result: Pf growth 96h)
COC(=O)/C(=C\c1ccc(O)cc1)c1nc2ccccc2[nH]1	CHX counter 35, Shiga inhibitor 60 (no result: NS1 inh)
COc1ccccc1C(=O)NC(C(=O)NCCc1nc2ccccc2[nH]1)=C(C)C	Pf growth 96h inconclusive (no result: FBPA Giardia inh)
COc1ccc(/C=C/C(=O)Nc2cccc(F)c2)cc1S(=O)(=O)N1CCOCC1	Pf growth 48h inconclusive, Pf growth 96h 6.6µM, CHX counter 28 (no result: NS1 inh)
CCN(c1ccccc1)S(=O)(=O)c1ccc(C(=O)N(CCCN(C)C)c2nc3c(C)cccc3s2)cc1	Pf growth 48h 15µM, Pf growth 96h 9.3µM (no result: FBPA Giardia inh)
CCCC(=O)Nc1nnc(SCC)s1	CHX counter 19.1, Shiga inhibitor 38.1
CCOC(=O)c1c(-c2ccccc2)nc2ccc(C)cn12	CHX counter 45.0, Shiga inhibitor 123.0
CCn1c(C)nc2cc(C(=O)NNC(=S)Nc3ccccc3)ccc21	CHX counter 32, Shiga inhibitor 71
CC(C(=O)Nc1ccc(S(=O)(=O)N2CCCC2)cc1)N1CCCC(C(N)=O)C1 (centres undefined)	none (no result: NS1 inh, FBPA Giardia inh, CHX counter, Shiga inhibitor)
Cc1ccc2nc(CCc3ccc(N)cc3)[nH]c2c1	Pf growth 48h inconclusive, NS1 inh inconclusive, FBPA Giardia inh inconclusive, CHX counter 50 (no result: Shiga inhibitor)
COc1cc2c3cc1Oc1cc(ccc1O)C[C@@H]1c4c(cc(OC)c(O)c4Oc4ccc(cc4)C[C@H]3[N+](C)(C)CC2)CC[N+]1(C)C	none (no result: Pf growth 48h, Pf growth 96h, FBPA Giardia inh, CHX counter, Shiga inhibitor)
COc1ccc(C2CC(=O)c3ccccc3O2)cc1 (centres undefined)	CHX counter 41.4
Cc1ccc(NC(=O)CSc2nccn2Cc2ccco2)cc1	CHX counter 78, Shiga inhibitor 90 (no result: FBPA Giardia inh)
Cc1c(C(=O)NCc2cccs2)oc2ccccc12	CHX counter 19, Shiga inhibitor 30 (no result: Pf growth 96h)
COc1cccc(NC(=S)N(CCCN2CCOCC2)Cc2cn(C)c3ccccc23)c1	Pf growth 96h inconclusive
CC1CN(C(=O)CSc2nc(N)cc(N)n2)CC(C)O1 (centres undefined)	none (no result: NS1 inh, FBPA Giardia inh, CHX counter, Shiga inhibitor)
Cc1ccc(S(=O)(=O)C(C#N)=C2N(C)c3ccccc3N2C)cc1	Pf growth 96h inconclusive (no result: NS1 inh)
O=C(CC12CC3CC(CC(C3)C1)C2)Nc1c(F)cccc1F	none
COc1ccc(C/C(C)=N/NC(=O)c2ccc(Cl)cc2)cc1	CHX counter 14, Shiga inhibitor 37 (no result: NS1 inh)
Oc1cc(Cc2ccccc2)cnc1CN1CCOCC1	Pf growth 48h 2.9µM, Pf growth 96h inconclusive
O=C(NC1CCCC1)C(c1ccncc1)N(C(=O)Cc1cccs1)c1ccccc1 (centres undefined)	none
C/C(=N\Nc1nc(N)cc(Cl)n1)c1cccc([N+](=O)[O-])c1	Pf growth 96h inconclusive, CHX counter 37, Shiga inhibitor 75
Nc1nc(CSc2nc3ccccc3s2)nc(N2CCCCC2)n1	Pf growth 48h inconclusive
CC(C)N1C(=O)CCN(C=O)c2ccccc21	none (no result: NS1 inh)
CN1C(=O)/C(=C2\SC(N3CCCCCC3)=NC2=O)c2ccccc21	Pf growth 96h 4.15µM, CHX counter 20.4 (no result: Pf growth 48h)
CCOC(=O)N1CCc2c(sc(NC(=O)CCS(=O)(=O)c3ccccc3)c2C(N)=O)C1	Pf growth 48h inconclusive, Pf growth 96h 15µM (no result: FBPA Giardia inh)
CCN1CCc2c(sc(NC(=S)NC(=O)c3ccccc3)c2C#N)C1	Pf growth 48h inconclusive, FBPA Giardia inh inconclusive
C=CCn1c(SCc2ccc(Cl)cc2)nc2cc(C(=O)N3CCC(C(N)=O)CC3)ccc2c1=O	Pf growth 48h inconclusive, Pf growth 96h 6.57µM
COc1ccc(C(=O)n2c(N)nc3ccccc32)cc1OC	CHX counter 25 (no result: Shiga inhibitor)
CN(Cc1ccccc1)Cc1c(O)ccc2ccccc12	Pf growth 96h inconclusive, FBPA Giardia inh inconclusive
O=C(Nc1ccc(Br)cc1)NC1CCCCCCC1	Pf growth 96h inconclusive, CHX counter 44, Shiga inhibitor 137
O=S(=O)(Nc1ccc(-n2cnnn2)cc1)c1cccs1	none (no result: NS1 inh, FBPA Giardia inh, CHX counter, Shiga inhibitor)
Cc1cccc(CN2C(=O)NC(c3ccccc3)(c3ccccc3)C2=O)c1	Pf growth 48h 10µM, Pf growth 96h inconclusive
CC(C)(CNC(=O)CNC(=O)c1ccc(Cl)cc1Cl)N1CCOCC1	none (no result: NS1 inh, FBPA Giardia inh, CHX counter, Shiga inhibitor)
Cc1cccc(N(C(=O)CNC(=O)c2ccco2)C(C(=O)NC2CCCC2)c2cccnc2)c1 (centres undefined)	Pf growth 96h 4.15µM
CCCCC/C=C\C/C=C\C/C=C\CCCCC(N)=O	none (no result: Pf growth 48h, NS1 inh, Pf growth 96h, CHX counter, Shiga inhibitor)
Cc1ccc(C)c(OC(=O)CN2C(=O)c3ccccc3C2=O)c1	Pf growth 96h inconclusive (no result: Shiga inhibitor)
COCCCn1c(SCCc2ccccc2)nc2cc(OC)c(OC)cc2c1=N	Pf growth 48h 12µM, Pf growth 96h 9.3µM (no result: NS1 inh)
O=S(=O)(Nc1cc(S(=O)(=O)N2CCOCC2)ccc1O)c1ccc2c(c1)OCCCO2	none (no result: NS1 inh, FBPA Giardia inh, CHX counter, Shiga inhibitor)
O=C(OCc1cncs1)c1cccs1	none
CCC(C)[C@H](NC(=O)C1CC(=O)N(c2ccc3c(c2)OCO3)C1)C(=O)NC1CCCCC1 (some centres undefined)	none
C/C=C/OC(=O)NC(c1ccccc1)[C@]1(C(C)=O)CCOC1=O (some centres undefined)	none (no result: Pf growth 48h, NS1 inh, Pf growth 96h, CHX counter, Shiga inhibitor)
CSCC[C@H](NC(=O)Cc1c(C)c2cc3c4c(oc3cc2oc1=O)CCCC4)C(=O)O	none
Cc1ccc(C(=O)COC(=O)C2C3C=CC(C3)C2C(=O)OCC(=O)c2ccc(C)c(C)c2)cc1C (centres undefined)	Pf growth 48h inconclusive, Pf growth 96h 1.2µM
COc1cccc(CN2CCNC(=O)C2CC(=O)NCc2cn3cccc(C)c3n2)c1OC (centres undefined)	none
Cn1nc(C(C)(C)C)cc1C(=O)O	Pf growth 96h 9.28µM
